The values that follow come from PubChem BioAssay AID1259421 (Broad Institute, 2018).

Where “and” joins values, the source holds several entries; their conditions need not be identical. Equal values may be shown once. About 610 (9.5%) of roughly 6,400 compounds were called active. Rule as the data show it: active = activity change below about -70%; inconclusive = no clear call, values can overlap the other calls; inactive = above that. Shown is part of a subset that was picked to be rich in actives. More than one record can exist for a structure, and the calls need not agree.

A short description of this test: Toxoplasma gondii ME49Luc growth in HeLa cells, luciferase, no IFN-y, primary screen (AID 1259421). The following applies: T. gondii ME49Luc in HeLa, 72 h, stronger effect = lower value, concentration not given here.
For `NCC[C@@H](O)C(=O)N[C@@H]1C[C@H](N)[C@@H](O[C@H]2O[C@H](CN)[C@@H](O)[C@H](O)[C@H]2O)[C@H](O)[C@H]1O[C@H]1O[C@H](CO)[C@@H](O)[C@H](N)C1O` (some centres undefined), the activity change, negative = inhibition was 22.8% (inactive).

`NS(=O)(=O)c1cc2c(cc1Cl)NC(C(Cl)Cl)NS2(=O)=O` (centres undefined): the activity change, negative = inhibition is 13.1% (inactive) and 33% (inactive).

For the molecule `CC1=C(/C=C/C(C)=C/C=C/C(C)=C/C=O)C(C)(C)CCC1`, the activity change, negative = inhibition was 16.4% (inactive).

For the molecule `CCn1cnc(C(=O)NC)c1C(=O)NC`, the activity change, negative = inhibition was 4% (inactive).

As to `Cn1cnc(-c2cc3nccc(Oc4ccc(NC(=S)NC(=O)Cc5ccccc5)cc4F)c3s2)c1`, the activity change, negative = inhibition is 28.8% (inactive).

Turning to `NC(=O)N/N=C/c1ccc([N+](=O)[O-])o1`, the activity change, negative = inhibition is -68.6% (inactive) and -50.1% (inactive).

`O=C(CCCS)NC1CCN(C(=O)COc2ccc(Cl)cc2Cl)CC1`: the activity change, negative = inhibition was -3% (inactive).

`Fc1cc(-c2cccc3ncc(-c4cnn(C5CCNCC5)c4)nc23)cc(F)c1CN1CCOCC1`: the activity change, negative = inhibition was 6.9% (inactive).

Take `Cc1cc(C)cc(C(=O)N(C)[C@H](Cc2ccc(-c3ccccc3)cc2)C(=O)N[C@@H](Cc2c[nH]c3ccccc23)C(=O)O)c1`: the activity change, negative = inhibition is 13% (inactive).

For `O=C(O)Cc1ccc(OCCNC[C@H](O)c2ccccc2)cc1`, the activity change, negative = inhibition is 15.6% (inactive) and 5.18% (inactive).

With `C=C1C(=O)CC2CC3OC3(C)CCC3OC3(C)C[C@H](OC(C)=O)C1C2(C)C` (some centres undefined), the activity change, negative = inhibition was -76.2% (active).

With `COc1c/c(=C2\C=c3ccccc3=N2)[nH]/c1=C\c1[nH]c(C)cc1C`, the activity change, negative = inhibition is -83.5% (active).

For the molecule `Cn1cc(C2=C(c3cn(CCCSC(=N)N)c4ccccc34)C(=O)NC2=O)c2ccccc21`, the activity change, negative = inhibition is -58% (inactive) and -88.3% (active).

Regarding `Nc1nc2c(ncn2CCC(CO)CO)c(=O)[nH]1`, the activity change, negative = inhibition was 11.1% (inactive).

In the case of `OCCOCCN1CCN(C(c2ccccc2)c2ccc(Cl)cc2)CC1` (centres undefined), the activity change, negative = inhibition was -71.5% (active).

As for `COc1ccc(S(=O)(=O)N2CCCN(S(=O)(=O)c3ccc(OC)c(OC)c3)CC2)cc1OC`, the activity change, negative = inhibition was 0.269% (inactive).

For the molecule `Nc1c(S(=O)(=O)O)cc(Nc2cccc3ccccc23)c2c1C(=O)c1ccccc1C2=O`, the activity change, negative = inhibition was 5.63% (inactive).

Regarding `CC(C)[C@H](N)C(=O)OCCOCn1cnc2c(=O)[nH]c(N)nc21`, the activity change, negative = inhibition is 9.53% (inactive) and 3.52% (inactive).

Take `O=C(Nc1cn[nH]c1-c1nc2ccc(CN3CCOCC3)cc2[nH]1)NC1CC1`: the activity change, negative = inhibition is -84.3% (active).

As for `CCCc1c(OCC(O)COc2ccc3c(=O)cc(C(=O)O)oc3c2CCC)ccc(C(C)=O)c1O` (centres undefined), the activity change, negative = inhibition was 10.3% (inactive) and -5.08% (inactive).

Regarding `COc1ccc(CN(CCN(C)C)c2ccccn2)cc1`, the activity change, negative = inhibition is 18% (inactive) and 6.75% (inactive).

As for `C/C=C1\NC(=O)[C@H]2CSSCCC=C[C@H](CC(=O)N[C@H](C(C)C)C(=O)N2)OC(=O)[C@H](C(C)C)NC1=O`, the activity change, negative = inhibition is -80.8% (active).

Turning to `N[C@@H](CSS(=O)(=O)O)C(=O)O`, the activity change, negative = inhibition is 14.6% (inactive).

With `C=CC(=O)Nc1cccc(Nc2nc(Nc3ccc(Oc4ccnc(C(=O)NC)c4)cc3)ncc2F)c1`, the activity change, negative = inhibition was -38.8% (inactive).

As for `C#CC1(O)CCC2C3CCC4=Cc5oncc5CC4(C)C3CCC21C` (centres undefined), the activity change, negative = inhibition was -93.9% (active).

With `Oc1c(Cl)cc(Cl)cc1Sc1cc(Cl)cc(Cl)c1O`, the activity change, negative = inhibition is -82.5% (active) and -6.64% (inactive).

With `Cc1cccc(C)c1NC(=O)CC12CCCN1CCC2`, the activity change, negative = inhibition was 13.3% (inactive).

For `COc1cc(/C=C2\CCCN([C@@H](C)c3ccc(F)cc3)C2=O)ccc1-n1cnc(C)c1`, the activity change, negative = inhibition is -5.26% (inactive).

As to `CCCCCCCCCCOc1cc2c(=O)c(C(=O)OCC)c[nH]c2cc1OCC`, the activity change, negative = inhibition was 30.1% (inactive).

`NCCCC[C@H](NC(=O)[C@@H](Cc1cc(Br)c(O)c(Br)c1)NC(=O)N1CCC(N2Cc3ccccc3NC2=O)CC1)C(=O)N1CCN(c2ccncc2)CC1`: the activity change, negative = inhibition was 15.1% (inactive).

Take `C=CC(C)(O)CCC=C(C)C` (centres undefined): the activity change, negative = inhibition was 11.3% (inactive).

On to `COc1c(N2CCNC(C)C2)c(F)cc2c(=O)c(C(=O)O)cn(C3CC3)c12` (centres undefined), for which the activity change, negative = inhibition was 7.25% (inactive) and -78% (active).

For the molecule `Cn1[nH]c(=O)c(=O)[nH]c1=S`, the activity change, negative = inhibition is 14.6% (inactive).

On to `COc1ccc(-c2coc3c(O)c(O)c(OC)cc3c2=O)cc1`, for which the activity change, negative = inhibition is 77.9% (inactive).

For `N#C/C(=C/c1ccc(O)c(O)c1)C(=O)NCCCc1ccccc1`, the activity change, negative = inhibition was -10.8% (inactive).

Consider `CC(=O)Oc1c(C)cc(OCC(O)CNC(C)C)c(C)c1C` (centres undefined), for which the activity change, negative = inhibition was -4.5% (inactive).

For `CC(C)CC1C(=O)N2CCC[C@H]2C2(O)O[C@](NC(=O)C3C=C4c5cccc6[nH]c(Br)c(c56)C[C@H]4N(C)C3)(C(C)C)C(=O)N12` (some centres undefined), the activity change, negative = inhibition is -3.42% (inactive).

For the molecule `C[C@H]1O[C@@H](O[C@H]2[C@@H](O)C[C@H](O[C@H]3[C@@H](O)C[C@H](O[C@H]4CC[C@]5(C)C6C[C@@H](O)[C@]7(C)[C@@H](C8=CC(=O)OC8)CC[C@]7(O)C6CC[C@@H]5C4)O[C@@H]3C)O[C@@H]2C)C[C@H](O)[C@@H]1O` (some centres undefined), the activity change, negative = inhibition was -76.7% (active) and -101% (active).

On to `C=C1CC[C@H](O)C/C1=C/C=C1\CCC[C@]2(C)[C@@H]([C@H](C)CCCC(C)C)CC[C@@H]12`, for which the activity change, negative = inhibition is -78.3% (active).

With `CCOc1ccc(Cc2cc([C@@H]3O[C@H](CO)[C@@H](O)[C@H](O)[C@H]3O)ccc2Cl)cc1`, the activity change, negative = inhibition is 4.88% (inactive) and 10.3% (inactive).

`Cc1cn([C@H]2O[C@@H](CO)[C@H](O)[C@@H]2F)c(=O)[nH]c1=O`: the activity change, negative = inhibition is 14.2% (inactive).

Turning to `O=P(O)(O)C(Sc1ccc(Cl)cc1)P(=O)(O)O`, the activity change, negative = inhibition was 5.32% (inactive) and -0.0921% (inactive).

Consider `Cn1ncc(Cl)c1-c1cc(C(=O)N[C@H](CN)Cc2ccc(F)c(F)c2)oc1Cl`, for which the activity change, negative = inhibition was -80% (active).

Regarding `O=C(Nc1c(-c2cccs2)nc2ccccn12)c1ccc(Cl)cc1`, the activity change, negative = inhibition was 6.95% (inactive).
